Sm TGR inh – inhibitors of Schistosoma mansoni thioredoxin glutathione reductase | Q962Y6 | purified TGR, DTNB reduction, TNB absorbance 405 nm | Potency, µM (series often up to 114 µM), for the others: at the top dose activity change, negative = inhibition, usual class: inhibitors | actives 3% (n = 360,000); further: on the % scale 0 is the no-effect control and ±100 the full control effect; nearly all actives have a fitted effect of over 60% in size
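TGR 20 nM + NADPH 100 uM (dispensed conc.), cpd preinc 15 min RT; start with NADPH (500 uM addition) then DTNB (15 mM addition). Kinetic TNB absorbance, 405 nm filter. Four-parameter Hill fit across titration.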
AmpC inh no detg – inhibitors of E. coli AmpC beta-lactamase without detergent | P00811 | AmpC nitrocefin hydrolysis, absorbance 480 nm, 0.0001% Triton | Potency, µM (highest dose often 57.1 µM), without a hit: at the top dose activity change, negative = inhibition, actives largely listed as inhibitors | actives 0.52% (n = 330,000);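 further: plate controls were no compound for no effect and no enzyme for full effect; nearly all actives have a fitted effect of over 20% in size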
Target sequence (P00811 whole entry, looked up): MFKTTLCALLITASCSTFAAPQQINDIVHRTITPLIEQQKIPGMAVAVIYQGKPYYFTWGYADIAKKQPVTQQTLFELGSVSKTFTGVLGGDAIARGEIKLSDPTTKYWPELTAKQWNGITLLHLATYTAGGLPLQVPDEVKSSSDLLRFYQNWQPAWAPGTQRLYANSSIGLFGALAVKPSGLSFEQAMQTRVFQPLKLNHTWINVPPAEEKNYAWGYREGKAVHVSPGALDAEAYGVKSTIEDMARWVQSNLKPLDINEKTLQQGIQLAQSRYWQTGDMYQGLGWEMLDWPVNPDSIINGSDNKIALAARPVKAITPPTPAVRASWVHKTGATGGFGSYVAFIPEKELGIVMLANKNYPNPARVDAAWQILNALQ
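AmpC (5.3 nM in the dispensed reagent) in 20 mM phosphate pH 7.0 with 0.01% (detergent screen) or 0.0001% Triton X-100 was preincubated with compounds for 15 min at room temperature. Nitrocefin was then added from an 800 uM solution, and hydrolysis was followed at 480 nm.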
Pf growth 48h – inhibits P. falciparum growth in the first generation, 48 h. P. falciparum luciferase growth in erythrocytes, 48 h. Potency, µM (series often up to 28.7 µM), inactives show at the top dose activity change, negative = inhibition, usual class: inhibitors. actives 5.9% (n = 310,000). AID 504832; further: on the % scale 0 is the no-effect control and ±100 the full control effect
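In quantitative HTS format, infected erythrocytes bearing luciferase-reporter parasites were treated for a single generation at 37 C. Luminescence after adding detection reagent served as the growth measure.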
AmpC inh detg – blocks E. coli AmpC beta-lactamase in detergent assay; P00811; AmpC hydrolysis of nitrocefin, absorbance 480 nm, 0.01% Triton; Potency, µM (titrated, usually from 114 µM), for the others: at the top dose activity change, negative = inhibition, hits mostly inhibitors; actives 0.041% (n = 370,000);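 further: 0% = no-compound wells and -100% = no-enzyme wells; nearly all actives have a fitted effect of over 25% in size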
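20 mM phosphate pH 7.0 + 0.01% (detergent screen) or 0.0001% Triton X-100; 5.3 nM AmpC reagent; cpd preinc 15 min RT; nitrocefin (800 uM stock) to start; A480 q20 s × 4 min; Activity was normalised to no-enzyme and no-compound control wells.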
Pf growth 96h – P. falciparum growth inhibition at 96 hours. P. falciparum luciferase reporter growth, 96 h. AID 504834. Potency, µM (titrated, usually from 28.7 µM), for inactives: top-dose activity change, negative = inhibition, hits mostly inhibitors. actives 6.9% (n = 320,000); further: on the % scale 0 is the no-effect control and ±100 the full control effect
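Compounds incubated with erythrocytes infected by luciferase-expressing P. falciparum (2% hematocrit, 0.05% parasitemia final) for 96 hours, 37 C in 5% CO2. Growth inhibition scored as decreased luciferase luminescence.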
SARS PLP yeast – blocks SARS-CoV papain-like protease in a yeast assay | S. cerevisiae expressing SARS-CoV PLpro, growth rescue | Potency, µM (doses to about 32.9 µM), for inactives: at the top dose activity, positive = growth rescue, most hits filed as activators | actives 0.19% (n = 330,000) | AID 485353; calls by dose curve; further: 0% is about no effect; nearly all actives have a fitted effect of over 55% in size
* marks the source's active call; other numbers are inactive results; ? = inconclusive; . = no result shown; [ ] = remark or other dose. This is a sample that favours compounds with a hit; in the whole collection about 12% have one here. Unless noted, the call rests on the fitted dose curve; in most records, active means well fitted curve in the direction sought with a large enough effect; inconclusive means small, poorly fitted or top-dose-only effect, or another doubt; inactive means no such curve, though single readings can be large; an effect the other way counts as inactive or inconclusive. Potency means the concentration at half of the fitted maximal effect.

SMILES	Sm TGR inh	AmpC inh no detg	Pf growth 48h	AmpC inh detg	Pf growth 96h	SARS PLP yeast
C/C(=N\NS(=O)(=O)c1ccc(Cl)c([N+](=O)[O-])c1)c1ccc(C)o1	6.31µM*	-20.4%	-26.0%	1.6%	.	4.4%
CCOC(=O)C1CCN(C2CC(=O)N(c3cccc(Cl)c3)C2=O)CC1 (stereo not drawn)	-48.2%	-6.0%	5.2%	-9.4%	.	-9.9%
CC(C)(C)N1C(=O)[C@H]2[C@@H](c3ccc(Br)cc3)N3C(=O)N(c4cccc(F)c4)C(=O)[C@@]3(Cc3ccccc3)[C@H]2C1=O	1.0%	-2.9%	5.22µM*	2.6%	4.65µM*	3.0%
CC(=O)c1ccc(N2CCN(C(=O)c3cc(-c4ccc5c(c4)OCO5)nc4ccccc34)CC2)cc1	6.1%	30.1%	6.57µM*	4.7%	-0.5%	-2.5%
CCNS(=O)(=O)c1ccc(CCC(=O)N2CCN(c3ccccc3F)CC2)cc1	-18.7%	17.3%	2.2%	?	?	3.1%
COc1ccc(OC)c(-c2c(C#N)c(N)nc3c2c(=O)nc2sccn23)c1	-4.2%	-21.5%	-10.8%	8.7%	32.3%	1.8%
O=C(NC(=S)Nc1ccc(S(=O)(=O)N2CCCC2)cc1)c1cccs1	17.8µM*	-41.8%	-17.4%	3.1%	?	18.2%
Cc1nn(-c2ccccc2)c2c1C(c1ccc([N+](=O)[O-])cc1)N1C(=N2)C(=O)Nc2ccccc21 (stereo not drawn)	-4.4%	-4.8%	?	-3.6%	5.86µM*	14.3%
O=C(CN1C(=O)c2ccccc2C1=O)c1ccccc1	-4.1%	-17.7%	.	-8.7%	96.9%	-23.9%
NC(N)=N/N=C/c1ccc(OCc2ccc(Cl)cc2)cc1	-18.6%	-17.1%	0.329µM*	-3.9%	2.33µM*	-10.0%
C=CCN(CC=C)S(=O)(=O)c1ccc(NC(=S)NC(=O)Cc2ccc(OC)cc2)cc1	-24.2%	-37.3%	7.4%	-0.8%	89.9%	12.3%
CC(=O)Nc1ccc(Nc2cc(C)nc3c(-c4ccccc4)c(C)nn23)cc1	10.6%	177.2%	?	-3.0%	3.7µM*	-54.1%
Cc1cc(C(=O)CSc2nnnn2-c2ccccc2)c(C)n1-c1ccc2c(c1)OCO2	-18.5%	-41.9%	10.4µM*	3.9%	8.28µM*	6.7%
CCOc1ccccc1N1CC(C(=O)Nc2ccc3c(c2)OCCO3)CC1=O (stereo not drawn)	-4.6%	3.0%	0.0%	-3.3%	-27.2%	3.5%
Cn1c(=O)c(C(=O)NNC(=O)c2ccccc2Cl)c(O)c2ccccc21	12.6%	-15.6%	1.1%	3.2%	11.4%	-2.6%
CC(C)(C)OC(=O)N[C@@H](CC(=O)OCc1ccccc1)C(=O)O	11.7%	-15.6%	23.0%	2.0%	?	-2.4%
Nc1c(S(=O)(=O)c2cccs2)c2nc3ccccc3nc2n1Cc1ccc2c(c1)OCO2	12.5%	-36.5%	14.7µM*	0.6%	.	18.2%
CC(=O)c1ccc(OCc2cc(C(=O)N(C)Cc3ccon3)no2)cc1	-16.6%	-9.3%	12.5%	-1.5%	6.7%	-0.7%
CC(=O)c1cccc(OCc2cc(C(=O)N3C[C@H]4CC[C@H]3C4)no2)c1	7.1%	40.0%	41.1%	5.4%	?	-0.3%
N#Cc1ccncc1S(=O)c1ccc(Cl)cc1 (stereo not drawn)	35.9%	-27.6%	42.4%	2.6%	41.5%	0.0%
CC1Cc2ccccc2N1C(=O)C1CCN(S(=O)(=O)c2cccs2)CC1 (stereo not drawn)	1.4%	-6.0%	-26.8%	9.5%	0.928µM*	2.3%
O=C(CC(=O)c1c(F)cccc1Cl)c1ccccc1O	-18.9%	-44.5%	11.7µM*	-4.5%	?	-6.0%
COc1cc(NC(=O)Cn2c(-c3cncs3)nc3ccccc32)cc(OC)c1OC	3.0%	99.9%	2.33µM*	-4.9%	17.6%	7.1%
Cc1ccc(-c2[nH]c3ccccc3c2SCCNC(=O)c2ccc(S(=O)(=O)N3CCOCC3)cc2)cc1	8.3%	-13.7%	?	?	8.28µM*	14.1%
CN1CCN(C(=O)COc2ccc(N(C)S(=O)(=O)c3ccc(F)cc3)cc2)CC1	-5.9%	-9.7%	20.0%	-5.2%	-13.1%	-1.2%
Cc1ccc(N(C(=O)CCC(=O)Nc2cc(C)on2)C(C(=O)NC2CCCC2)c2cccs2)cc1 (stereo not drawn)	-1.0%	8.6%	11.7µM*	?	.	-6.0%
